This note sets out measurements from PubChem BioAssay AID602289 (National Center for Advancing Translational Sciences (NCATS), 2012).

What is called inhibition is the change of the read-out against control, counted positive when it falls.

In all, about 2,400 compounds went through this assay and about 40 (2%) were called active. Another 1% or so got no clear call; they are omitted.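 How the source made its calls: active means inhibition at or above 60%; inconclusive means inhibition from 0% up to below 60%; inactive means no inhibition observed.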 The full list was thinned out, with actives kept by preference.

The nature of the assay: qHTS Assay for Small Molecule Inhibitors of Mitochondrial Division or Activators of Mitochondrial Fusion: Hit Validation in Malachite Green Assay. The following applies: purified GTPase, malachite green phosphate release, A650; stronger effect = higher value. The source says:
The budding yeast S. cerevisiae is a powerful system to study mitochondrial fusion. Unlike other organisms, yeast cells without functional mitochondrial DNA (mtDNA) can be propagated and studied as long as they maintain a mitochondrial compartment and are provided with a fermentable carbon source. When mitochondrial fusion is blocked in yeast, mitochondrial tubules rapidly fragment and division continues unopposed. Under conditions where fusion is compromised in mammalian cells, nearly identical changes in mitochondrial structure have been observed. Thus, these findings indicate that steady state mitochondrial structure in cells is a characteristic and specific indicator of fusion activity. Mounting evidence has pointed to a connection between mitochondrial dynamics and apoptosis in mammalian cells. These studies indicate that in mammalian cells mitochondrial dynamics are more integrated into cellular processes than in yeast cells and have evolved not only to distribute the organelle but also to aid in the regulation of cellular homeostasis. Mitochondrial fusion proteins attenuate apoptosis by inhibiting the release of cytochrome c from mitochondria, in part by controlling cristae structures. Thus, small molecules that inhibit mitochondrial fusion may promote apoptosis and potentially act as novel chemotherapeutics and stimulation of apoptosis has become an attractive target of anti-cancer therapies. To identify inhibitors of mitochondrial division, we exploit the growth phenotypes of mitochondrial fusion-defective mutants. The temperature sensitive fusion alleles, such as fzo1-1 and mgm1-5, cause mitochondrial membranes to fragment in cells under non-permissive conditions and cells lose mtDNA, and are unable to grow in the presence of non-fermentable carbon source glycerol. Inhibiting mitochondrial division rescues growth. The hits were tested by the assay provider in a malachite green assay. NIH Chemical Genomics Center [NCGC] NIH Molecular Libraries Probe Production Centers Network [MLPCN] MLPCN Grant: MH081279 Assay Submitter (PI): Jodi M. Nunnari
Malachite Green Reagent Malachite Green carbinol base- Aldrich 229105 Ammonium molybdate - Sigma A7302 For 100 mL Malachite Green reagent in 1N HCl 16 mL conc. HCL + 32 mL H20 = 48 mL 4N HCl 34 mg malachite green base into 40 mL 1N HCl (10 mL 4N HCl + 30 mL H20) 1 g ammonium molybdate in 15 mL 4N HCl Mix Solutions together. Bring up to […] with H2O. Filter using a 0.2 um tissue culture filter unit (has plastic bottle attached) store at 4 masculine C. (Avoid Glassware/Plastics washed in detergent. Mix solutions in 50 mL conical vials.) For 20 uL reaction volume 1.0 uL Test Drug or DMSO: Added first to each well […]: 25 mM Hepes/Pipes pH 7.0 (H/P) 2.0 uL: 50 mM MgCl2 (final 5mM) 2.32 uL: 1 M NaCl (with contributing protein salt, Final = 150mM) 13.4 uL per reaction. Can be mixed in larger volume (Mini Master Mix) 1.6 uL: Protein 7.5 uM or Protein Freezing Buffer. (Final = 0.6uM) After Protein Added to mini Master Mix, 15ul Total Master Mix added to each well with drug. 4 uL: 500 uM GTP (Final = 100uM), Dilute with 25 mM H/P, store on ice. 20 uL Total Volume Make Master Mix: (Calculate desired reactions and add a few for multi-channel pipetting volume). Multiply the number of desired reactions by 13.4 uL for total Mini Master volume. Multiply the number of desired reactions by 1.6 uL for total Protein volume. Mix, and keep on ice until added to wells. Add 15 uL of Master Mix to each reaction well, incubate with drug for 10 min. For Positive (No Drug) controls add 15 uL Master Mix to wells with only 1 uL DMSO. Make PFB (Protein Freezing Buffer) (no Protein) Master Mix. Multiply the number of desired reactions by 13.4 uL for total Mini Master volume. Multiply the number of desired reactions by 1.6 uL for total PFB volume. Mix, and keep on ice until added to wells Add 10 uL of PFBMaster Mix to each Phosphate Standards well, and 15 uL to each negative control well with DMSO. […]
For orientation: Quantitative high-throughput screening tests each substance at several concentrations.
With `O=C(Nc1cccc(Br)c1)c1ccccc1-c1ccccc1`, the inhibition entry is “inactive”. To `COC(=O)c1cc2c(ccn2-c2ccc(F)cc2)n1Cc1ccc(OC(C)=O)cc1` belongs “inactive”; to `O=C(/C=C/c1ccco1)Nc1ccc2nn(-c3ccccc3)nc2c1`, “inactive”. With `Cc1ccc(S(=O)(=O)NC23CC4CC(CC(C4)C2)C3)cc1`, the inhibition entry is “inactive”. `CC(CCc1ccccc1)NC(=O)/C=C/c1ccc(F)cc1` (stereo not drawn): the inhibition result was “inactive”. The same measure for `O=c1[nH]c(C2CC2)nc2sc3c(c12)CCCC3`: “inactive”. With `COc1cccc(NC(=O)CN(C)C(=O)c2sc3cc(Cl)ccc3c2Cl)c1`, the inhibition entry is “inactive”.

As for `CCOc1ccc(C(=O)CCN2CCCCC2)cc1`, the inhibition entry is “inactive”. To `CCOc1ccc2nc(NC(=O)Nc3cccs3)sc2c1` belongs “inactive”; to `Cc1ccc(Cl)cc1N1CCN(C(=O)c2noc(C)c2[N+](=O)[O-])CC1`, “inactive”. The same measure for `O=C1N=C(N2CCN(c3ccccc3)CC2)S/C1=C/c1cccs1`: “inactive”; for `CCOC(=O)Nc1sc2c(c1C#N)CCC(C)C2` (stereo not drawn): “inactive”; for `CC(C)(C)c1ccc2c(c1)OC(C(=O)N/N=C\c1ccccn1)CO2` (stereo not drawn): 66% (active). To `O=C(COc1cc2oc(=O)cc(-c3ccccc3)c2cc1Cl)NCc1ccccn1` belongs “inactive”; to `Cc1cc(C)nc(NC(=O)/C=C/c2ccccc2Cl)c1`, “inactive”; to `CCCc1ccc(-c2csc(NC(=O)C3=COCCO3)n2)cc1`, “inactive”.

Take `N#CC(Sc1ccccn1)c1ccc(Cl)cc1` (stereo not drawn): the inhibition is 65.5% (active).

As to `Fc1cccc(CNc2ncnc3ccc(-c4ccc5c(c4)OCO5)cc23)c1`, the inhibition entry is “inactive”.

Turning to `O=C(c1cc(COc2cccc3cnccc23)on1)N1CCC(c2ccccc2Cl)C1` (stereo not drawn), the inhibition entry is “inactive”. The same measure for `CCC(CC)C(=O)Nc1cc(C(=O)OC)ccc1C(=O)OC`: “inactive”; for `CCOC(=O)c1c(CN2CCN(c3ccccc3)CC2)oc2ccc(O)cc12`: “inactive”; for `O=C(Nc1nnc(-c2ccco2)o1)c1ccc2ccccc2c1`: 60.5% (active). With `O=C(CCNC(=O)c1ccccc1Cl)Nc1ccc(Cl)c(C(F)(F)F)c1`, the inhibition entry was “inactive”. Turning to `O=C(Nc1ccccc1O)c1c(O)c2c([nH]c1=O)CCCC2`, the inhibition result is “inactive”.
